The source of these data is PubChem BioAssay (NCI).

Compounds without any hit were thinned out: in the full panel of roughly 83,000, 20% have a hit.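 Values shown are percent growth following 48 h exposure of cells in 96-well plates to a single concentration of compound; below 10 was considered active.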 The source made the active and inactive calls.

The subject of this assay is TK-10 renal. Briefly: NCI-60 one-dose screen, 48 h (100 = growth as untreated, 0 = no growth, -100 = all killed). The conditions noted are these: 10 µM unless noted. Here is the method: Growth inhibition of the TK-10 human tumor cell line is measured as a screen for anti-cancer activity. Cells are grown in 96 well plates and exposed to the test compound for 48 hours. Compounds are tested at a single concentration, which is 10^-5 M for most compounds. The reported endpoint is percent growth (GI% or GIPRCNT), where numbers from 0 - 100% represent growth inhibition, and numbers from -100% - 0 represent cell death. For example, a value of 40 represents 60% growth inhibition. A value of 0 means no net growth occurred over the course of the experiment. A value of -40 indicates 40% of cells at the beginning of the experiment died by the end of the experiment. A value of -100 means all cells are dead at the end of the experiment.
NCI-60 Human Tumor Cell Lines Screen was performed using the standard one-dose NCI protocol, which is described in more detail at https://dtp.cancer.gov/discovery_development/nci-60/default.htm.
Compounds with GIPRCNT values below 10 were considered active. Activity score was based on GIPRCNT using the following formula: […]
Score is 0 for GIPRCNT values of 100 or above, 50 for GIPRCNT values of 0, and 100 for GIPRCNT values of -100.
Regarding `COc1cc2c3c(cc4c5c(ccc4c3c1OC)OCO5)N(CCN(C)C)C2=O`, the growth was -4.01% (active).
On to `C/C(=N\NC(N)=S)c1nnn(-c2ccc([N+](=O)[O-])cc2)c1C`, for which the growth was 98.7% (inactive).
For the compound `CN1CCN(Cc2ccc(NC(=O)c3cncc(C#Cc4cnc5ccc(NCCO)nn45)c3)cc2C(F)(F)F)CC1`, the growth was -16.3% (active).
In the case of `CC1=C(C)C(=O)C(Nc2ccc(C)cc2)=C(Br)C1=O`, the growth is 145% (inactive).
In the case of `Brc1ccc2[nH]cc(-c3nn4cc(-c5nccs5)nc4s3)c2c1`, the growth was 98.3% (inactive).
For `Clc1ccc2c(N/N=C/c3c[nH]c4ccccc34)ccnc2c1` the value was -91.9% (active).
Under `N#C/C(=N\Nc1ccc(F)cc1)C(=O)Nc1cc(-c2ccccc2)nn1-c1ccccc1` stands 26.6% (inactive); under `COC(=O)c1cccc(NC2=C(Cl)C(=O)c3nc(C)ccc3C2=O)c1`, 128% (inactive).
For `CC/C(=C(/c1ccc(Cl)cc1)c1ccc(OCCN)cc1)c1ccccc1` the value was 115% (inactive); for `Cc1[nH]c(C(=O)Nc2ccccc2OCc2cccc(C(=O)NCCN)c2)cc1Cl`, 98.9% (inactive).
Consider `C#C[C@]1(O)CC[C@H]2[C@@H]3CC=C4c5sc(NCc6ccccc6)nc5CC[C@]4(C)[C@H]3CC[C@@]21C`, for which the growth is 76.8% (inactive).
For `C/C(=N\NC(=O)/C=C/CC(=O)O)c1nnn(-c2ccc([N+](=O)[O-])cc2)c1C` the value was 94.1% (inactive); for `CN1CC[C@@H]2[C@@]3(C)CC[C@H](O)C(C)(C)[C@@H]3CC[C@@]2(C)[C@]2(C)CC[C@@]3(CO)CCC(C)(C)C[C@@H]3C12` (stereo not given in full), 117% (inactive); for `O=C(CCCCCCN1CC(=O)N2[C@@H](C3CC3)c3[nH]c4ccccc4c3C[C@H]2C1=O)NO`, 79.2% (inactive).
In the case of `Cn1cc(-c2nn3cc(-c4ccncc4)nc3s2)c2cc(F)ccc21`, the growth was 155% (inactive).
For the compound `Cc1csc(/N=C(N)/N=C(\N)c2cccs2)n1`, the growth is 174% (inactive).
As for `Cc1ccc2c(n1)C(=O)C(Cl)=C(Nc1ccc(C#N)cc1)C2=O`, the growth is 104% (inactive).
Under `CCCCCc1ccc(S(=O)(=O)Nc2cc(-c3csc(N)n3)ccc2OC)cc1` stands 113% (inactive); under `CC1CCN(CC(=O)Nn2c(COc3ccccc3)nc3ccccc3c2=O)CC1`, 125% (inactive); under `NC(=O)n1c(=O)n(-c2cccc(C(F)(F)F)c2)c(=O)c2cc(-c3ccc(F)cc3F)ccc21`, 8.59% (active).
On to `O=C(Nc1cccc(C(F)(F)F)c1)N1CCN(c2cc(-c3cn(-c4ccccc4)nc3-c3cccc(O)c3)ccn2)CC1`, for which the growth is 63.3% (inactive).
Under `O=C(/C=C/c1csc(Br)n1)NO` stands -9.31% (active).
`COc1ccc(NC(=O)CCCCCCNC(=O)C(O)(O)C(F)(F)F)cc1`: the growth was 6.59% (active).
Take `CC1(C)CC[C@]23CC[C@]4(C)[C@H](CC[C@@H]5[C@@]6(C)CC[C@H](NCO)C(C)(C)[C@@H]6CC[C@]54C)[C@H]2[C@H]1OC3`: the growth was 122% (inactive).
Regarding `CCOP(=O)(OCC)OC[C@]12CCC(C)(C)C[C@H]1C1=CC[C@@H]3[C@@]4(C)CC[C@H](OP(=O)(OCC)OCC)C(C)(C)[C@@H]4CC[C@@]3(C)[C@]1(C)CC2`, the growth was 67.4% (inactive).
Under `O=C(Nc1ccccc1)Nc1nc2ccc([N+](=O)[O-])cc2[nH]1` stands 39.1% (inactive).
On to `C#CCn1cc(/C=N/Nc2nc(-c3ccc(Br)cc3)cs2)c2ccccc21`, for which the growth is 162% (inactive).
In the case of `O=C(Nc1ccc(Cl)c(C(F)(F)F)c1)Nc1ccc2c(ccn2C(=O)c2cccc(F)c2)c1`, the growth is 45.9% (inactive).
For the compound `O=C(CCCCCCNC(=O)C(O)(O)C(F)(F)F)Nc1ccc(-c2ccccc2)cc1`, the growth is 5.83% (active).
Regarding `O=S(=O)(Oc1ccc(-c2cn3ccsc3n2)cc1)c1cccc(C(F)(F)F)c1`, the growth was 98.7% (inactive).
Under `C#C[C@]1(O)CC[C@H]2[C@@H]3CC=C4c5sc(Nc6cc(Cl)ccc6OC)nc5CC[C@]4(C)[C@H]3CC[C@@]21C` stands 48.4% (inactive).
For `O=C(CCCCCCNC(=O)C(O)(O)C(F)(F)F)Nc1ncc(-c2ccccc2)s1` the value was -10.3% (active); for `O=C(CSc1nc2ccccc2c(=O)n1CCc1ccccc1)Nc1ccc(S(=O)(=O)Nc2ccc(Cl)nn2)cc1`, 149% (inactive); for `Cc1nc(/N=C(N)/N=C(\N)c2cccc(Br)c2)sc1C`, 83.3% (inactive).
Under `NC1[C@H]2CN(c3cnc(C(=O)Nc4cc(F)cc5cccnc45)cn3)C[C@@H]12` (stereo not given in full) stands 87.7% (inactive); under `O=C(/C=C/C=C/c1csc(Br)n1)NO`, 86.6% (inactive); under `O=C(CCCCCCNC(=O)C(O)(O)C(F)(F)F)Nc1ccc(Br)cc1`, -2.6% (active).
As to `C[C@H]1OCC2(CCN(c3cnc(C(=O)Nc4cc(F)cc5cccnc45)cn3)CC2)[C@H]1N`, the growth is 82.2% (inactive).
On to `COC(=O)CCSC1=C(C)C(=O)c2ccccc2C1=O`, for which the growth was 162% (inactive).
Under `COc1ccc2c(c1)c(-c1nnc(N)nc1-c1c[nH]c3ccc(F)cc13)cn2C` stands 90% (inactive).
